An excerpt weighted towards active compounds, which were near 19% of everything screened.
Cycloheximide cs: Cycloheximide Counterscreen for Small Molecule Inhibitors of Shiga Toxin | cell reporter, cycloheximide protein synthesis inhibition counterscreen | max response, % | 12% of 300,000 active; in the data active = max response mostly above about 13%, no sharp cut-off; inactive = mostly below about 14%; note: read at 38.3 µM for the half of the compounds with a filed dose; 0% is about no effect
Pf growth 48h: Primary qHTS for delayed death inhibitors of the malarial parasite plastid, 48 hour incubation | 5.9% of 310,000 active | AID 504832, 2011 | Potency, µM (doses to about 28.7 µM), for the others: at the top dose activity change, negative = inhibition, usual class: inhibitors | P. falciparum luciferase growth in erythrocytes, 48 h; note: potency is the fitted concentration of half-maximal effect; % is set by controls: 0 for no effect and ±100 for the full control effect
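Growth was read as firefly luciferase luminescence after a 48 h, 37 C, 5% CO2 exposure of compounds to reporter-bearing P. falciparum cultures (0.1% parasitemia, 2% hematocrit final) in Albumax-supplemented RPMI 1640.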
LASV entry inh: qHTS for Inhibitors of binding or entry into cells for Lassa Virus; Lassa virus pseudotype entry inhibition, cell reporter; Potency, µM (highest dose often 37.9 µM), for inactives: at the highest dose activity change, negative = inhibition, actives largely listed as inhibitors; AID 540256, 2011; 1.2% of 300,000 active; calls by dose curve; tested in HEK293 cells; note: potency is the fitted concentration of half-maximal effect; % is set by controls: 0 for no effect and ±100 for the full control effect; nearly all actives have a fitted effect of over 50% in size
Pf growth 96h: Primary qHTS for delayed death inhibitors of the malarial parasite plastid, 96 hour incubation; Potency, µM (series often up to 28.7 µM), for inactives: at the highest dose activity change, negative = inhibition, most hits filed as inhibitors; 6.9% of 320,000 active; P. falciparum luciferase reporter growth, 96 h; AID 504834, 2011; note: potency is the fitted concentration of half-maximal effect; % is set by controls: 0 for no effect and ±100 for the full control effect
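P. falciparum expressing integrated firefly luciferase grown in erythrocytes (2% hematocrit, 0.05% parasitemia final) with compounds for 96 hours at 37 C, 5% CO2. Growth inhibition read as loss of luminescence after adding luciferase detection reagent.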
Marburg entry inh: qHTS for inhibitors of binding or entry into cells for Marburg Virus. Marburg virus pseudotyped entry inhibition, cell reporter. Potency, µM (series often up to 37.8 µM), for inactives: top-dose activity change, negative = inhibition, most hits filed as inhibitors. 1.8% of 300,000 active. AID 540276, 2011; calls by dose curve; tested in HEK293 cells; note: potency is the fitted concentration of half-maximal effect; % is set by controls: 0 for no effect and ±100 for the full control effect
Shiga inhibitor: A qHTS for Small Molecule Inhibitors of Shiga Toxin | Vero cells, Shiga toxin protein synthesis inhibition reporter | inhibition, % at 38.7 µM | 9.2% of 290,000 active | AID 2315, 2010; in the data active = inhibition mostly above about 28%, no sharp cut-off; inactive = mostly below about 43%; note: 0% is about no effect
An asterisk follows results filed as active; i = inactive; u = inconclusive; x = no result shown; [ ] = another dose, or the depositor's remark. Unless noted, calls come from the whole dose curve; as a rule, active = well fitted inhibition curve with a large enough effect; inconclusive = small, poorly fitted or top-dose-only effect, or another doubt; inactive = no such curve, though single readings can be large or run the other way.

SMILES	Cycloheximide cs	Pf growth 48h	LASV entry inh	Pf growth 96h	Marburg entry inh	Shiga inhibitor
Cc1c(Cl)c([N+](=O)[O-])nn1CC(=O)N1CCN(Cc2ccccc2)CC1	-2	8%	6%[46.1 µM]	0%	3%[46.1 µM]	-13
O=C1CCCN2N=C(SCC(=O)N3CCCCC3)SC2=N1	-3	u	x	-19%	x	-2
COc1cc(C=C2C(=O)NC(=O)NC2=O)cc(OC)c1OC	-4	11%	x	u	x	-7
Nn1c(SCC(=O)Nc2ccc(Oc3ccccc3)cc2)nnc1C1CC1	-2	8.3µM*	3%	u	-14%	19
COc1ccc(-c2cc3nc4n(c(=O)c3s2)CCCCC4)cc1	49*	320%	4%[46.1 µM]	196%	u	78*
CCN(CC)c1ccc2nc3ccccc3[n+](CC)c2c1	-7	0%	u	u	u	-9
CC(=O)OCC(=O)[C@@]12OC3(CCCC3)O[C@@H]1C[C@H]1[C@@H]3CCC4=CC(=O)C=C[C@]4(C)[C@@]3(F)[C@@H](O)C[C@@]12C	-2	12µM*	u	10µM*	u	-10
COc1ccc(/C=N/NC(=O)c2cccc([N+](=O)[O-])c2)cc1O	25*	-14%	2%	4%	u	102*
Cc1ccc(COc2ccc(C)nc2[N+](=O)[O-])cc1	50*	476%	u	226%	u	83*
CCSCc1nc2ccccn2c1Br	16	-12%	x	u	x	-5
CC(C)[C@H](NC(=O)c1ccccc1)C(=O)OCC(=O)c1ccccc1F	16*	315%	-8%	-12%	-15%	20
CCN(C(=O)Cc1ccc(Br)cc1)C1CCCCC1	-1	-22%	6%	-29%	u	12
COCCCNCCOc1ccc(C(C)(C)c2ccccc2)cc1	-8	-25%	u	u	16µM*	-11
C/C(=N/NC(=O)OC(C)(C)C)c1ccco1	29*	92%	8%	53%	7%	66*
CN1CCN(S(=O)(=O)c2ccc(Nc3ccc(F)cc3)c([N+](=O)[O-])c2)CC1	x	7%	-7%	-21%	-8%[46.1 µM]	x
COc1ccc(-c2nc(CS(=O)CC(=O)NCCc3ccc(Cl)cc3)c(C)o2)cc1OC (stereo not given)	x	x	-9%[46.1 µM]	x	1%[46.1 µM]	x
C=CCOC(=O)C1=C(C)NC(=S)C(C#N)(CC=C)C1c1ccccc1Cl (stereo not given)	-1	1.5µM*	x	1.5µM*	x	-9
Cc1ccc(CNC(=O)Cn2ncn3cccc3c2=O)cc1	21*	104%	x	44%	x	23*
O=C(CCn1[nH]c(=O)c2ccccc2c1=O)OC1CCCCC1	7	u	22%	u	0%	9
Cc1ccccc1CNC(=O)C(=O)NCC1OCCCN1S(=O)(=O)c1ccc(F)cc1C (stereo not given)	-2	-16%	-19%	u	16%	-10
O=S(=O)(c1ccc(N2CCCC2)cc1)C(F)(F)F	28*	21%	19%[14.3 µM]	x	-12%	72*
CCOc1ccccc1CNC(=O)c1ccc(NC(=O)N2CCSc3ncccc32)cc1	x	x	-24%[46.1 µM]	x	x	x
O=C(NC1CCSc2ccccc21)c1ccccc1Cl (stereo not given)	39*	-4%	x	-22%	x	37*
CSc1ccc(CCNC(=O)CN2C(=O)CCSc3ccccc32)cc1	-1	-15%	9%[46.1 µM]	12%	u	-6
Cc1cc(C)c2cc(C(=O)Nc3ccccc3)[nH]c2c1	42*	u	u	8.3µM*	27%	72*
COC(=O)c1ccccc1OCCN1CCCCCC1	-2	-6%	2%	u	-10%[46.1 µM]	20

Bioassay records (PubChem)
